HepG2 tox = qHTS for Inhibitors of TGF-b: Cytotox Counterscreen. HepG2 CAGA-GFP viability, ATP luminescence, 18 h. Potency, µM (highest dose often 46.1 µM), without a hit: top-dose activity change, negative = cytotoxicity, most hits filed as cytotoxic. hit rate 0.76% among 410,000. AID 588856, 2011; note: potency is the fitted concentration of half-maximal effect
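CellTiter-Glo luminescence gave cytotoxicity after 18 hours at 37 degrees C. The cells were HepG2 CAGA-GFP in 1% FBS DMEM, stimulated with 500 pg/mL TGF-beta after compound addition. %Activity was normalised to no-cell wells (complete cell-killing) and DMSO (no toxicity), and curves were fitted and classified.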
TDP1 cell noCPT = qHTS for Inhibitors of human tyrosyl-DNA phosphodiesterase 1 (TDP1): qHTS in cells in absence of CPT; DT40 Tdp1-/- hTDP1 cells, no CPT, ATP luminescence, 48 h; Potency, µM (titrated, usually from 46.2 µM), without a hit: at the top dose activity change, negative = growth inhibition, most hits filed as inhibitors; hit rate 15% among 420,000; AID 686978, 2013; note: potency is the fitted concentration of half-maximal effect; % is set by controls: 0 for no effect and ±100 for the full control effect; nearly all actives have a fitted effect of over 55% in size
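Seeded 400 DT40-hTDP1 cells/well (vehicle DMSO, no 20 nM CPT); pinned compounds; ≥48 hr at 37 °C; CellTiter-Glo luminescence as viability measure.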
IL-1B inflam inh = qHTS for Inhibitors of Inflammasome Signaling: IL-1-beta AlphaLISA Primary Screen; THP-1 LPS/ATP IL-1B secretion, AlphaLISA, 16 h; hits give low values; hit rate 4.7% among 360,000; AID 743279, 2014; activity change, % at 57.5 µM; in the data active = activity change below about -50%; inconclusive = mostly about -30% to -49%; note: % is set by controls: 0 for no effect and ±100 for the full control effect
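Secreted IL-1B measured by AlphaLISA bead assay after 16 h compound exposure of THP-1 cells; compounds (final up to 57.5 uM) added 1 h before LPS (250 ng/mL) and ATP (1.25 mM) stimulation; lower signal means less secretion.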
TGFb SMAD3 inh = qHTS for Inhibitors of TGF-b. HepG2 CAGA-GFP TGF-b/SMAD3 reporter, GFP fluorescence, 18 h; TGF-beta stimulated, 500 pg/mL final. Potency, µM (series often up to 46.1 µM), for inactives: top-dose activity, negative = inhibition, actives largely listed as inhibitors. hit rate 1.2% among 410,000. AID 588855, 2011; note: potency is the fitted concentration of half-maximal effect; % is set by controls: 0 for no effect and ±100 for the full control effect; nearly all actives have a fitted effect of over 65% in size
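Inhibition of TGF-beta-driven CAGA-GFP reporter expression in HEPG2 cells is measured by cellular GFP fluorescence after 18 h stimulation with 500 pg/mL recombinant TGF-beta in 1% FBS medium at 37 degrees C.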
DT40 TDP1 CPT = qHTS for Inhibitors of human tyrosyl-DNA phosphodiesterase 1 (TDP1): qHTS in cells in presence of CPT; AID 686979, 2013; hit rate 12% among 420,000; chicken DT40 Tdp1-/-;hTDP1 cells + 20 nM CPT, ATP luminescence, 48 h; Potency, µM (highest dose often 46.2 µM), for inactives: top-dose activity change, negative = growth inhibition, hits mostly inhibitors; note: potency is the fitted concentration of half-maximal effect; % is set by controls: 0 for no effect and ±100 for the full control effect; nearly all actives have a fitted effect of over 55% in size
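Chicken DT40 Tdp1-/- cells complemented with human TDP1, 400 cells/well, exposed to compounds plus 20 nM camptothecin for at least 48 h at 37 C; viability read as ATP content by CellTiter-Glo luminescence.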
TDP1 block = qHTS Assay for Inhibitors of Tyrosyl-DNA Phosphodiesterase (TDP1); Tyrosyl-DNA phosphodiesterase 1 (Homo sapiens), Q9NUW8; recombinant TDP1, AlphaScreen DNA substrate cleavage; Potency, µM (top dose mostly 130 µM), for the others: top-dose activity change, negative = inhibition, actives largely listed as inhibitors; hit rate 0.28% among 350,000; AID 485290, 2010; note: potency is the fitted concentration of half-maximal effect; % is set by controls: 0 for no effect and ±100 for the full control effect; nearly all actives have a fitted effect of over 40% in size
Target sequence (Q9NUW8 whole entry, looked up): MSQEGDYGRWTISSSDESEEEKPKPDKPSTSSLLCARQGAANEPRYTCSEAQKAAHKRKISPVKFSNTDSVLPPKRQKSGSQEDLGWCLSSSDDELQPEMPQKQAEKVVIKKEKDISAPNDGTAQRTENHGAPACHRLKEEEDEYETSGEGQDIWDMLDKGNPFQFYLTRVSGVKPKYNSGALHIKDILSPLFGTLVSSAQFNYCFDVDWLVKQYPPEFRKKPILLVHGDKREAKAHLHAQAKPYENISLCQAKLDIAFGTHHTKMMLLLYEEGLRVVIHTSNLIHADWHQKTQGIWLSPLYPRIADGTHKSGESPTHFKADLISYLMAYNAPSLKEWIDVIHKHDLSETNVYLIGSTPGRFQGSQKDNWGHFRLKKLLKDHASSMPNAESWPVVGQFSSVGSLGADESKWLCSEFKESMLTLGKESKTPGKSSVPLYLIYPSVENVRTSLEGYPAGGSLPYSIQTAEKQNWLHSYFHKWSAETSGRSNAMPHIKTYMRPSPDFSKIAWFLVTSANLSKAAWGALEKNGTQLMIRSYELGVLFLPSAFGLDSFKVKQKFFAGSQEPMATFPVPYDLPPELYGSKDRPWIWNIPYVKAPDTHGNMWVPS
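Recombinant E. coli-expressed Tdp1 (1 nM) preincubated with compound 15 min at RT, then 5'-biotin/3'-phosphotyrosine-FITC DNA substrate (15 nM) added for 5 min. AlphaScreen beads (10 ug/ml) added, 10 min RT; tyrosine-FITC cleavage read as signal loss.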
* hit, by the source's call; u = inconclusive; x = not tested or not shown; ! = a repeat was not active; [ ] = remark or other dose. Hits are enriched below; roughly 19% of the tested compounds scored in any of these assays. Unless noted, calls come from the whole dose curve; as a rule, active = well fitted curve in the direction sought with a large enough effect; inconclusive = small, poorly fitted or top-dose-only effect, or another doubt; inactive = no such curve, though single readings can be large; an effect the other way counts as inactive or inconclusive.

SMILES	HepG2 tox	TDP1 cell noCPT	IL-1B inflam inh	TGFb SMAD3 inh	DT40 TDP1 CPT	TDP1 block
CS(=O)(=O)Nc1ccc([N+](=O)[O-])cc1OC1CCCCC1	x	u	x	x	-1%[92.5 µM]	13%
COc1ccc(C(=O)c2[nH]c(N)c(C(=O)NCCc3c[nH]c4ccccc34)c2-c2ccc(OC)c(OC)c2)cc1	x	8.2µM*	u	x	16µM*	x
CCc1cccc(C)c1NC(=O)CN1CCN(Cc2ccccc2Cl)S1(=O)=O	-25%	26µM*	x	u	u	0%
COc1ccc2c3c([nH]c2c1)[C@@H]1C[C@@H]2[C@@H](C[C@H](O)[C@H](OC)[C@H]2C(=O)O)CN1CC3	x	x	x	x	x	12%[21 µM]
O=S(=O)(NCc1ccc(F)cc1)c1ccc(-c2cnc(C3CC3)o2)cc1	-19%	10µM*!	8	u	18µM*	-7%
CCC1CCCCN1C(=S)Nc1cccc(S(=O)(=O)N(C)C)c1 (centres undefined)	16%	u	20	46%	-29%	2%
CCCCOc1ccc(CNC(=O)c2cccc(NC(=O)N3CCSc4ncccc43)c2)cc1	-38%	16µM*	x	-57%	u	0%
Cn1nc([N+](=O)[O-])c(C(C#N)c2ccccn2)c(Cl)c1=O (centres undefined)	13µM*	3.7µM*	-102*	u	5.2µM*	2%
CC(=O)NC(c1cc(F)c2cccnc2c1O)C1CC1 (centres undefined)	-44%	x	x	u	x	1%
COC(=O)c1cc2sccc2n1Cc1ccc(F)cc1Cl	-26%	-21%	x	17%	-24%	-3%
Cc1nc(-c2ccc(F)cc2)c(CC(=O)Nc2ccc(C)c(S(=O)(=O)N3CCOCC3)c2)s1	-8%	u	-15	-1%	10µM*	5%
CC(C)(C)NC(=O)C1c2ccccc2OCC(=O)N1CCCN1CCOCC1 (centres undefined)	x	2%	37	x	5%	x
CC(C)Cn1c2c(c(=O)[nH]c1=O)C(C(F)(F)F)(C(F)(F)F)N=C(CCC1CCCCC1)N2	-5%	4.1µM*	-6	5%	6.5µM*	5%
Cc1ccc2[nH]c(O)c(N=NC(=O)C(C)n3cnc4ccccc4c3=O)c2c1 (centres undefined)	-15%	u	-2	9%	-18%	8%
COc1ccccc1C1=NN(C2=NN=C(N)Cc3ncnn32)C(O)(C(F)(F)F)C1 (centres undefined)	-9%	-1%	u	-11%	-3%	8%
C=CCN1C(c2ccccc2)=CS/C1=C(/C#N)c1nnc(N2CCOCC2)n1-c1ccccc1	-7%	15µM*	-7	4%	18µM*	0%
COc1cc(/C=C(\C#N)C(=O)NCCc2ccccc2)cc(OC)c1O	-18%	u	7	30%	-25%	-5%
COc1cccc(/C=C2\SC(=S)N(CCC(=O)NC3C=CS(=O)(=O)C3)C2=O)c1 (centres undefined)	-38%	u	-67*	u	u	x
O=S(=O)(NC1c2cccc3cccc(c23)C1N1CCN(CCO)CC1)c1ccccc1 (centres undefined)	-4%	15µM*	-8	u	u	3%
COc1ccc2ccccc2c1/C=N\NC(=O)c1cccnc1	-49%	-13%	13	-10%	17%	x
Cc1cccc(N2CCN(C(=O)CSc3nc4ccccc4nc3N3CC(C)OC(C)C3)CC2)c1C (centres undefined)	-31%	4.1µM*	16	-18%	2.1µM*	1%
CCc1ncn(CCc2ccccc2OC)c1C(C)C	x	4.6µM*	40	x	3.7µM*	x
Cc1cccc(Cc2c(C)nc3nc(SCC(=O)NCc4ccccc4)nn3c2C)c1	-10%	u	x	u	21µM*	-6%
Cn1nc(-c2ccc(N3CCCCC3)c(NC(=O)c3ccco3)c2)c2ccccc2c1=O	-16%	16µM*	32	0%	21µM*	7%
N#C/C(C(=O)N1CCCCC1)=C1/N=C(N)c2ccccc21	22%	3%	-5	8%	4%	3%
SMILES	HepG2 tox	TDP1 cell noCPT	IL-1B inflam inh	TGFb SMAD3 inh	DT40 TDP1 CPT	TDP1 block
COc1ccc(NC(=O)c2c(NCc3sccc3C)sc3c2CCCCC3)c(OC)c1	-18%	3.3µM*	x	u	3.3µM*	7%
O=P(CCCCCCCCCP(=O)(c1ccccc1)c1ccccc1)(c1ccccc1)c1ccccc1	-98%	8.2µM*	-104*	u	7.3µM*	-2%
C1CCOC1	x	x	x	x	x	12%
COc1ccc(-c2c3c(nc4sc(C(=O)Nc5ccc(F)cc5)c(N)c24)CC(C)(C)CC3=O)cc1	3%	15µM*	x	11%	u	x
O=C(Cc1c(F)cccc1Cl)N(Cc1ccccc1)c1ccccn1	-13%	u	-14	-28%	u	-2%
CCN(c1ccccc1)S(=O)(=O)c1ccc(C(=O)Nc2ccccn2)cc1	-43%	u	-3	-28%	21µM*	1%
Clc1ccc(-c2c[n+](Cc3cccc(Cl)c3)c3n2CCC3)cc1	-6%	8.2µM*	-74*	-29%	10µM*	8%
COc1cc(C2C(=O)N(C3CCCCCC3)CC(=O)N2Cc2ccccc2)ccc1OC(C)C (centres undefined)	-22%	23µM*	x	-7%	u	3%
COc1cccc(-n2c(-c3ccco3)nc3c(cnn3-c3ccc(C)cc3)c2=O)c1	-31%	15µM*	x	-30%	15µM*	2%
CC(=O)Nc1ccc(C(=O)OCC(=O)N(C)C2CCCCC2)cc1	5%	-3%	3	-4%	24%	3%

Bioassay records deposited in PubChem by National Center for Advancing Translational Sciences (NCATS).
